Data published in PubChem BioAssay (NCATS).
Where “and” joins values, the source holds several entries; their conditions need not be identical. Equal entries are not always repeated. Inconclusive results are not listed. Calls of active or inactive are those of the source. Calls follow the shape of the dose curve; as a rule, active = well fitted curve in the direction sought with a large enough effect; inconclusive = small, poorly fitted or top-dose-only effect, or another doubt; inactive = no such curve, though single readings can be large; an effect the other way counts as inactive or inconclusive.

What was measured:
KB-3-1 = assay: Cytotoxic Profiling of Annotated Libraries Using Quantitative High-Throughput Screening (AID 1296008); details: Five cell lines viability, CellTiter-Glo ATP luminescence, 48-72 h; max response: hits give low values; also: nearly all actives have a fitted effect of over 60% in size
In short: (§1)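 Cytotoxicity was measured as CellTiter-Glo ATP luminescence, read after 10 min at room temperature. Compound treatment of the cells lasted 48 or 72 hr at 37 degrees Celsius in a qHTS format.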

NIH3T3 [1] = assay: as above; details: Five cell lines viability, CellTiter-Glo ATP luminescence, 48-72 h; max response: hits give low values
In short: as §1

MCC-13 = assay: qHTS assay to identify novel small-molecules to repurpose for Merkel cell carcinoma treatment (AID 1296009); details: MCC and control cell lines, CellTiter-Glo viability, 72 h; series mostly up to 46 µM; also: nearly all actives have a fitted effect of over 60% in size
In short: (§2)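 72 hr, 37 degree celsius; NPC 8-pt / MIPE 11-pt dose response; compound pinned in DMSO; CellTiter-Glo, 10 min RT, luminescence; normalized to no-cell and DMSO controls.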

MCC-26 = assay: as above; details: MCC and control cell lines, CellTiter-Glo viability, 72 h; series mostly up to 46 µM
In short: as §2

MKL-1 = assay: as above; details: MCC and control cell lines, CellTiter-Glo viability, 72 h; series mostly up to 46 µM
In short: as §2

MKL-2 = assay: as above; details: MCC and control cell lines, CellTiter-Glo viability, 72 h; series mostly up to 46 µM
In short: as §2

NIH3T3 [2] = assay: as above; details: MCC and control cell lines, CellTiter-Glo viability, 72 h; series mostly up to 44.8 µM
In short: as §2

UISO = assay: as above; details: MCC and control cell lines, CellTiter-Glo viability, 72 h; series mostly up to 46 µM
In short: as §2

WaGa = assay: as above; details: MCC and control cell lines, CellTiter-Glo viability, 72 h; series mostly up to 46 µM
In short: as §2

HACAT = assay: as above; details: MCC and control cell lines, CellTiter-Glo viability, 72 h; at 44.8 µM (top of the series) unless noted
In short: as §2

JEG-3 = assay: Primary qHTS to identify gynecologic anti-cancer compounds using libraries of approved drugs and bioactive compounds (AID 1345084); details: Gynecologic cancer cell panel viability, ATPlite luminescence, 48 h; series mostly up to 57.5 µM; also: nearly all actives have a fitted effect of over 55% in size
In short: (§3)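 Five-concentration response, 48 h; readout is ATP-driven luciferase luminescence.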

Es-2 = assay: as above; details: Gynecologic cancer cell panel viability, ATPlite luminescence, 48 h; series mostly up to 57.5 µM
In short: as §3

HeLa = assay: as above; details: Gynecologic cancer cell panel viability, ATPlite luminescence, 48 h; series mostly up to 57.5 µM
In short: as §3

Hek293T = assay: as above; details: Gynecologic cancer cell panel viability, ATPlite luminescence, 48 h, control line for the selectivity index; series mostly up to 57.5 µM
In short: as §3

OV90 = assay: as above; details: Gynecologic cancer cell panel viability, ATPlite luminescence, 48 h; series mostly up to 57.5 µM
In short: as §3

PA-1 = assay: as above; details: Gynecologic cancer cell panel viability, ATPlite luminescence, 48 h; series mostly up to 57.5 µM
In short: as §3

C33A = assay: as above; details: Gynecologic cancer cell panel viability, ATPlite luminescence, 48 h; series mostly up to 57.5 µM
In short: as §3

CASKI = assay: as above; details: Gynecologic cancer cell panel viability, ATPlite luminescence, 48 h; series mostly up to 57.5 µM
In short: as §3
% is scaled to controls: 0 for no effect and ±100 for the full control effect; potency is read from the fitted curve at half-maximal effect.

OC1CCC(Nc2ncc3nc(Nc4c(F)cc(F)cc4F)n([C@@H]4CCOC4)c3n2)CC1 (stereo not given in full)
inactive: max response (KB-3-1) 8.34% | outcome (NIH3T3 [1]) | Potency (MCC-13) | Potency (MCC-26) | Potency (MKL-1) | Potency (MKL-2) | Potency (NIH3T3 [2]) | Potency (UISO) | Potency (WaGa)

CCC[C@H](Nc1nc(-c2ccc(NC(=O)NCC)c(OC)c2)ncc1C)c1cccnc1
active: Potency (KB-3-1) 0.0047 µM | Potency (MCC-13) 0.0469 µM | Potency (MKL-2) 0.0187 µM
inactive: max response (NIH3T3 [1]) -76.8%

Cc1ccc(NC(=O)Nc2cc(C(F)(F)F)ccc2F)cc1Nc1ccc2c(c1)NC(=O)C2=Cc1ccc[nH]1
inactive: Potency (MKL-2)
active: Potency (KB-3-1) 9.35 µM | Potency (NIH3T3 [1]) 16.6 µM | Potency (UISO) 18.7 µM

COC(=O)Nc1ccc(-c2nc(N3CCOCC3)c3cnn(C4CCN(C(=O)OC)CC4)c3n2)cc1
active: Potency (KB-3-1) 1.48 µM | Potency (NIH3T3 [1]) 4.18 µM | Potency (UISO) 0.526 µM | Potency (WaGa) 6.62 µM

CN1CC(=O)N2C(Cc3c([nH]c4ccccc34)[C@H]2c2ccc3c(c2)OCO3)C1=O (stereo not given in full)
inactive: max response (KB-3-1) -12.7% | Potency (MCC-13) | Potency (MCC-26) | Potency (MKL-1) | Potency (MKL-2) | Potency (UISO) | Potency (WaGa)

CCCCC(C)(C)[C@H](O)C=C[C@H]1[C@H](O)CC(=O)[C@H]1CC=CCCCC(=O)O
inactive: outcome (KB-3-1) | outcome (HACAT) | Potency (MCC-13) | Potency (MCC-26)

Clc1ccc(C2(c3ccc(-c4cn[nH]c4)cc3)CCNCC2)cc1
inactive: outcome (HACAT) | Potency (MKL-2) | Potency (JEG-3)
active: Potency (KB-3-1) 16.6 µM and 16.4 µM

COc1cc(N2CCN(C)CC2)ccc1Nc1nc(N)c(C(=O)c2c(Cl)cccc2Cl)s1
inactive: max response (KB-3-1) -5.11% | outcome (HACAT) | Potency (MCC-13) | Potency (MCC-26) | Potency (MKL-1) | Potency (MKL-2) | Potency (UISO) | Potency (WaGa)

O=c1[nH]nc(OCCCc2ccc(Cl)cc2)c(NCc2cccnc2)c1Br
inactive: max response (KB-3-1) 3.09% | max response (NIH3T3 [1]) 1.68% and -21.7% | Potency (MCC-26) | Potency (Es-2) | Potency (HeLa)
active: Potency (MKL-1) 23.5 µM | Potency (MKL-2) 14.8 µM

FC(F)(F)c1ccc(C=Cc2nc(COc3ccc(CCCCn4ccnn4)cc3)co2)cc1
active: Potency (MCC-13) 10.5 µM | Potency (MKL-1) 0.0235 µM | Potency (UISO) 0.0264 µM | Potency (WaGa) 0.0047 µM
inactive: max response (KB-3-1) -26.9% | max response (NIH3T3 [1]) -14.8%

CO[C@H]1O[C@@H]2O[C@@]3(C)CC[C@@H]4[C@@H](C)CC[C@@H]([C@H]1C)[C@@]24OO3
active: Potency (WaGa) 20.9 µM
inactive: outcome (KB-3-1) | outcome (NIH3T3 [1]) | Potency (MCC-13) | Potency (MKL-1) | Potency (NIH3T3 [2])

COc1cc2nccc(Oc3ccc(NC(=O)Nc4cc(C)on4)c(Cl)c3)c2cc1OC
inactive: Potency (Hek293T) | Potency (JEG-3)
active: Potency (KB-3-1) 18.7 µM | Potency (NIH3T3 [1]) 9.35 µM and 3.66 µM | Potency (WaGa) 23.5 µM

CC(C)n1c(C=C[C@H](O)C[C@H](O)CC(=O)O)c(-c2ccc(F)cc2)c2ccccc21
active: Potency (KB-3-1) 11.8 µM | Potency (NIH3T3 [1]) 16.6 µM | Potency (MKL-2) 7.43 µM | Potency (UISO) 10.5 µM | Potency (WaGa) 18.7 µM

COc1ccc(CCN(C)CCCOc2ccc(S(=O)(=O)c3[nH]c4ccccc4c3C(C)C)cc2)cc1OC
inactive: max response (KB-3-1) 5.18% | Potency (MCC-13) | Potency (MCC-26)

CN1N=C(N)c2cn([C@@H]3O[C@H](COP(=O)(O)O)[C@@H](O)[C@@H]3O)c3ncnc1c23
inactive: Potency (MCC-26)
active: Potency (KB-3-1) 3.72 µM | Potency (NIH3T3 [1]) 0.418 µM | Potency (MKL-1) 5.9 µM | Potency (MKL-2) 5.9 µM | Potency (UISO) 0.469 µM | Potency (WaGa) 0.0372 µM

CC1(C)CC(=O)c2c(C(F)(F)F)nn(-c3ccc(C(N)=O)c(NC4CCC(O)CC4)c3)c2C1 (stereo not given)
active: Potency (KB-3-1) 0.105 µM | Potency (NIH3T3 [1]) 235 nM and 184 nM | Potency (UISO) 0.166 µM | Potency (OV90) 0.316 µM | Potency (PA-1) 0.447 µM
inactive: Potency (HeLa)

NC(=O)c1noc([C@H](CCCC2CCCCC2)CC(=O)NO)n1
inactive: max response (KB-3-1) -19.6% and 9.75% | Potency (MCC-26) | Potency (C33A) | Potency (CASKI) | Potency (Es-2) | Potency (HeLa) | Potency (Hek293T) | Potency (JEG-3) | Potency (OV90)
active: Potency (NIH3T3 [1]) 18.7 µM and 16.4 µM | Potency (MKL-1) 16.6 µM | Potency (UISO) 14.8 µM

CCC=CC[C@H]1C(=O)CC[C@@H]1CC(=O)OC
inactive: outcome (KB-3-1) | outcome (HACAT) | Potency (MCC-13) | Potency (MCC-26) | Potency (MKL-1) | Potency (MKL-2) | Potency (UISO) | Potency (WaGa)

CN1C(=O)C[C@H](C(=O)N[C@@H](Cc2cnc[nH]2)C(=O)N2CCC[C@@H]2C(N)=O)NC1=O
active: Potency (MKL-2) 6.62 µM | Potency (WaGa) 20.9 µM
inactive: outcome (KB-3-1) | outcome (NIH3T3 [1]) | Potency (MCC-13) | Potency (NIH3T3 [2])

COc1ccc(-c2ccc3ncc4c(c3c2)n(-c2ccc(N3CCNCC3)c(C(F)(F)F)c2)c(=O)n4C)cn1
active: Potency (KB-3-1) 16.6 nM and 41.1 nM | Potency (NIH3T3 [1]) 0.0053 µM | Potency (MCC-26) 0.372 µM | Potency (MKL-1) 0.0296 µM | Potency (MKL-2) 0.0418 µM | Potency (UISO) 0.0235 µM | Potency (C33A) 11.2 µM | Potency (CASKI) 0.794 µM | Potency (HeLa) 1.12 µM | Potency (OV90) 31.6 µM | Potency (PA-1) 0.316 µM

O=C(c1ccc(C=Cc2n[nH]c3ccccc23)cc1)N1CCNCC1
inactive: Potency (MCC-13) | Potency (MKL-2)
active: Potency (KB-3-1) 9.35 µM | Potency (NIH3T3 [1]) 2.35 µM

Oc1ccc(C=Cc2cc(O)cc(O)c2)cc1
inactive: max response (KB-3-1) -2.23% | Potency (MCC-13) | Potency (MCC-26) | Potency (MKL-1)

CC(C)N(CCCNC(=O)Nc1ccc(C(C)(C)C)cc1)C[C@H]1O[C@@H](n2cc(Br)c3c(N)ncnc32)[C@H](O)[C@H]1O
active: Potency (KB-3-1) 26.4 µM
inactive: Potency (MCC-13) | Potency (MCC-26) | Potency (MKL-1) | Potency (MKL-2) | Potency (WaGa)
